Potency and outcome data for 13 molecules are collected here from PubChem BioAssay (Tox21).

Experiment [1] is described as follows: A CellTox Green Cytotoxicity Assay to monitor cytotoxicity in HepG2 cells - 8 hour (AID 1224890). Also: nearly all actives have a fitted effect of over 45% in size. The essentials: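 Real-time, homogeneous cytotoxicity readout: dead-cell DNA staining by CellTox Green in HepG2 monolayers, fluorescence measured at timed intervals up to 40 h of continuous compound exposure.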
Experiment [2] in a line: qHTS assay to identify small molecule antagonists of the androgen receptor (AR) signaling pathway using the MDA cell line in the presence of 0.5 nM R1881 - cell viability counter screen (AID 1259242). Also: nearly all actives have a fitted effect of over 45% in size. Also: potency is read from the fitted curve at half-maximal effect. In a few lines:
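Cytotoxicity toward MDA-kb2 cells is measured by CellTiter-Fluor live-cell protease fluorescence after 16 hr compound exposure at 37C in the presence of 0.5 nM R1881 stimulator.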
(In general: qHTS replaces the single test concentration by a dilution series.)

Experiment [3] in a line: qHTS assay to identify small molecule phospholipidosis (PLD) inducers (AID 1259344; active = well fitted curve in the direction sought with a large enough effect; an effect the other way counts as inactive or inconclusive). In a few lines: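 HepG2 cells on collagen I, attached 4 h at 37 C, were co-treated with compound and LipidTOX Red dye for 24 h at 37 C, then fixed with paraformaldehyde plus Hoechst 33342 and imaged by high-content microscopy for phospholipid accumulation.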
The nature of experiment [4]: qHTS assay to identify small molecule HDAC inhibitors (AID 1259364). Also: top concentration of the series differs between compounds; nearly all actives have a fitted effect of over 45% in size. In a few lines:
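Homogeneous cell-based luminescent assay of endogenous class I/II HDAC activity; HCT-116 cells, 2 h compound exposure, 30 min HDAC-Glo development at RT.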

Experiment [5] in a line: qHTS assay to identify small molecule HDAC inhibitors - cell viability counter screen (AID 1259365). Also: series mostly up to about 92 µM; nearly all actives have a fitted effect of over 50% in size. In a few lines: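 To flag cytotoxic hits, 1,500 wild-type HCT-116 cells per well, plated the day before, receive test compounds for 2hr at 37 C before CellTiter-Glo reagent and a luminescence read.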
Experiment [6] is described as follows: qHTS assay to identify small molecule agonists of the sonic hedgehog signaling (Shh) pathway - cell viability counter screen (AID 1259366). Also: nearly all actives have a fitted effect of over 50% in size. Also: potency is read from the fitted curve at half-maximal effect. In a few lines: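 Fluorescence from CellTiter-Fluor reports live cells in this counter screen. NIH/3T3-derived Gli1-Luc reporter cells receive test compounds for 24hr at 37C; reagent goes in at 23hr.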
Experiment [7] can be described thus: qHTS assay to identify small molecule antagonists of the sonic hedgehog signaling (Shh) pathway - cell viability counter screen (AID 1259367). Also: nearly all actives have a fitted effect of over 55% in size. Also: potency is read from the fitted curve at half-maximal effect. The essentials:
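NIH/3T3-derived Gli1-Luc reporter cells (2,000 per well) rested 4 hr at 37 C, then received DMSO compounds plus conditioned medium. After 23 hr of treatment, CellTiter-Fluor was added for 1 hr at 37C and fluorescence read.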

Experiment [8] is described as follows: qHTS assay to identify small molecule agonists of the sonic hedgehog signaling (Shh) pathway (AID 1259368; calls by dose curve;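 also: NIH/3T3-derived 3T3Gli1-Luc cells carrying a stable Gli1-driven firefly luciferase reporter; series mostly up to about 92 µM; nearly all actives have a fitted effect of over 15% in size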). In a few lines: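 Steps: seed 3T3 Gli1-Luc cells, incubate 4 hr at 37 C, pin-transfer compounds in DMSO alongside a positive control, incubate 24 hr, add luciferase detection reagent, wait 30 min at room temperature, read luminescence.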
Experiment [9] can be described thus: qHTS assay to identify small molecule antagonists of the sonic hedgehog signaling (Shh) pathway (AID 1259369; calls by dose curve; also: nearly all actives have a fitted effect of over 45% in size; also: potency is read from the fitted curve at half-maximal effect). In a few lines:
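Inhibition of Shh signalling is measured as reduced Gli1-response-element firefly luciferase output in an NIH/3T3-derived stable reporter clone stimulated with conditioned medium for 24hr.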

Experiment [10] is described as follows: qHTS assay to identify small molecule agonists of the androgen receptor (AR) signaling pathway in the presence of an antagonist - cell viability counter screen (AID 1259379). Also: nearly all actives have a fitted effect of over 25% in size. Also: potency is read from the fitted curve at half-maximal effect. In a few lines:
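Fluorescence from CellTiter-Fluor, added after 15 hr and read 1 hr later, gave cell viability. Cells were MDA-kb2 exposed to compounds (15 concentrations) in the presence of 3.0uM nilutamide at 37C, 0% CO2.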

Experiment [11] in a line: qHTS assay to identify small molecule agonists of the estrogen receptor beta (ER-beta) signaling pathway - cell viability counter screen (AID 1259380). Also: nearly all actives have a fitted effect of over 30% in size. Also: potency is read from the fitted curve at half-maximal effect. In a few lines: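 Same-well viability counter screen. Cells: ER-beta-UAS-bla HEK293T, plated 6 hr before compound, in 2% charcoal-stripped FBS. Compound exposure 16 hr, 37C; viability by CellTiter-Glo luminescence after 30 min at room temperature.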

The nature of experiment [12]: qHTS assay to identify small molecule antagonists of the estrogen receptor beta (ER-beta) signaling pathway - cell viability counter screen (AID 1259382). Also: nearly all actives have a fitted effect of over 55% in size. Also: potency is read from the fitted curve at half-maximal effect. In a few lines:
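Following a 6 hr plating period, HEK293T cells carrying a UAS-driven beta-lactamase reporter under ER-beta control received compounds and 1nM E2 (final). After 16 hr at 37C and 2 hr substrate loading, CellTiter-Glo luminescence indicated viability.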

Experiment [13] can be described thus: qHTS assay to identify small molecule agonists or antagonists of the thyroid stimulating hormone receptor (TSHR) signaling pathway - wild type cell line counter screen (AID 1259384; calls by dose curve). The essentials:
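Wild-type HEK293 cells were plated 18 h at 37 C/5% CO2, pin-dosed with compound plus Ro20-1724 medium, held 30 min at room temperature, then given cAMP-d2 and anti-cAMP-cryptate; fluorescence was read after 1 h. Fifteen concentrations, triplicate.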

Experiment [14] deals with Thyrotropin receptor (Homo sapiens) (UniProt P16473). The experiment is described as follows: qHTS assay to identify small molecule antagonists of the thyroid stimulating hormone receptor (TSHR) signaling pathway (AID 1259385; calls by dose curve; also: nearly all actives have a fitted effect of over 20% in size). In a few lines: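 TSHR-HEK293 cells were plated and held 18 h at 37C/5% CO2, then given compound plus Ro20-1724 and stimulated with TSH at 1.5 ng/mL final. After 30 min at room temperature, cAMP was detected with cAMP-d2/anti-cAMP-cryptate (1 h) by fluorescence.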
Chain of Thyrotropin receptor (Homo sapiens) (P16473 whole entry, looked up): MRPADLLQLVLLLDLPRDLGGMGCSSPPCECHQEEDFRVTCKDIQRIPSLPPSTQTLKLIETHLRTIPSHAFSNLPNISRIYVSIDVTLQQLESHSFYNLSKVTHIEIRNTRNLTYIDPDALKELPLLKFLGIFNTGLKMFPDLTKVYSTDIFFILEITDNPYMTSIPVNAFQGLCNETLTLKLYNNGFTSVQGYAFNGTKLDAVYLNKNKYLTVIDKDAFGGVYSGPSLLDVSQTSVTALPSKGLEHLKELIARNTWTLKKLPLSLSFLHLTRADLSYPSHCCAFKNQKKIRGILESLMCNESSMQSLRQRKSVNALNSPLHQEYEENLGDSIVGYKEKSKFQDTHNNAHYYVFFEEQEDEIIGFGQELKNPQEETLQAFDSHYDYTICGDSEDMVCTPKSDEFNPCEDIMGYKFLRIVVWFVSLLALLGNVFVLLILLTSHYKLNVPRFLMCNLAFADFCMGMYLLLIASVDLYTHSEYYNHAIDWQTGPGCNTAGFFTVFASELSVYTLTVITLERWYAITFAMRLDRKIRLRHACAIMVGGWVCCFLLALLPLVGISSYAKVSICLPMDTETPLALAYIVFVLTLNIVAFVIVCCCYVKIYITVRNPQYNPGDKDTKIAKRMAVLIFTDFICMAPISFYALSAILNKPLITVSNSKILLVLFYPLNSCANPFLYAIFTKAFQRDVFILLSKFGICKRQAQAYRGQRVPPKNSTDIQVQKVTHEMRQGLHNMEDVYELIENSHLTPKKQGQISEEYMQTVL

For experiment [15], the target named is Estrogen receptor beta (Homo sapiens) (UniProt Q92731). The experiment is described as follows: qHTS assay to identify small molecule agonists of the estrogen receptor beta (ER-beta) signaling pathway (AID 1259377; active = well fitted activation curve with a large enough effect in the signal ratio in the repeat runs, not every such curve was filed as active; the % refers to the signal ratio). In a few lines: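 Screening used GripTite ER-beta-UAS-bla cells held in 2% charcoal-stripped FBS medium. After overnight (16 hr) compound incubation at 37C, beta-lactamase activity was detected with a FRET substrate by fluorescence.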
Chain of Estrogen receptor beta (Homo sapiens) (Q92731 whole entry, looked up): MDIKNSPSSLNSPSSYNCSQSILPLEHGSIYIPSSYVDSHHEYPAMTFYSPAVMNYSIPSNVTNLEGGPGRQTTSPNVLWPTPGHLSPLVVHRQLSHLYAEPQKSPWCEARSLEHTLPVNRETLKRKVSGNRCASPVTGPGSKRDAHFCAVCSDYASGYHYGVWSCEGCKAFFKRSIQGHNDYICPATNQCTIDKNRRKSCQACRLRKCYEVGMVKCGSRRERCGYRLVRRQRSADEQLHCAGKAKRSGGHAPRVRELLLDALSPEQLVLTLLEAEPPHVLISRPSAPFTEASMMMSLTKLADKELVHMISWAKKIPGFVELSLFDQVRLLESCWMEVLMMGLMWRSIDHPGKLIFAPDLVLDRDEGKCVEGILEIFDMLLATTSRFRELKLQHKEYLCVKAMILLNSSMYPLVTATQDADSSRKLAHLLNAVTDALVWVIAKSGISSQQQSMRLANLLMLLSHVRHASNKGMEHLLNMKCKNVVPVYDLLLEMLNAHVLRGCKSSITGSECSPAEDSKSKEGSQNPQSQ

For experiment [16] the target is unchanged. Put plainly: qHTS assay to identify small molecule antagonists of the estrogen receptor beta (ER-beta) signaling pathway (AID 1259378; active = well fitted inhibition curve with a large enough effect in the signal ratio in the repeat runs, not every such curve was filed as active; the % refers to the signal ratio). In a few lines:
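ER-beta-UAS-bla HEK293T (GripTite) cells in 2% charcoal-stripped FBS medium were preincubated 6 hr at 37C, dosed with compound, then stimulated with 1 nM E2 (final) for 16 hr; beta-lactamase reporter read by B/G FRET fluorescence after 2 hr substrate loading.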

The target in experiment [17] is Estrogen receptor (Homo sapiens) (UniProt P03372). The experiment is described as follows: qHTS assay to identify small molecule antagonists of the estrogen receptor alpha (ER-alpha) signaling pathway using the BG1 cell line in the presence of 0.1 nM 17-beta-estradiol (AID 1259244). Also: nearly all actives have a fitted effect of over 50% in size. Also: potency is read from the fitted curve at half-maximal effect. The essentials: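 After 5 days in hormone-depleted medium (charcoal-stripped serum, no phenol red), VM7Luc4E2 cells were seeded, incubated 24 h, then co-treated with compound and 0.1 nM (final) estradiol for 22 h before luminescence detection.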
Chain of Estrogen receptor (Homo sapiens) (P03372 whole entry, looked up): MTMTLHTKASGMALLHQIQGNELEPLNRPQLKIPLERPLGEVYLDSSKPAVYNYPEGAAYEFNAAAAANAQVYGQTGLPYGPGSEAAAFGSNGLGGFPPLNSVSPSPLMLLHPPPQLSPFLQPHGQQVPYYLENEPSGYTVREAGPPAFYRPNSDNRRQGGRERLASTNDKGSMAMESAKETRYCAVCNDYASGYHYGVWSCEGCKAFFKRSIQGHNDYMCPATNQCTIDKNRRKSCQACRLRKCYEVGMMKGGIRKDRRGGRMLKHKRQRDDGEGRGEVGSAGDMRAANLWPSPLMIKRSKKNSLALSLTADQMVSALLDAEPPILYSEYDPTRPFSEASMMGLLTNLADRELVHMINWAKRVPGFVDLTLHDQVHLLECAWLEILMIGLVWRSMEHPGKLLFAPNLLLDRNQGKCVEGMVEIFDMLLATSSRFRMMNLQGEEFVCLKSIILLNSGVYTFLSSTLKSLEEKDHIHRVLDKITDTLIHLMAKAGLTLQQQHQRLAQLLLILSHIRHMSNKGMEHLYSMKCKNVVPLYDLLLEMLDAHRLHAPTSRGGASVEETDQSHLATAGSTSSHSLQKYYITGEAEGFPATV

Experiment [18] shares this target. Put plainly: qHTS assay to identify small molecule agonists of the estrogen receptor alpha (ER-alpha) signaling pathway in the presence of an antagonist (AID 1259383; calls by dose curve; also: nearly all actives have a fitted effect of over 15% in size; also: potency is read from the fitted curve at half-maximal effect; as to activation: top concentration of the series differs between compounds). The essentials: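 Cells are hormone-deprived for 5 days (charcoal-stripped FBS, no phenol red), plated for 24hr, spiked with 10.0nM ICI-182,780, then dosed at 15 concentrations. After 22hr at 37C, ONE-Glo luminescence reports ERE-luciferase activity.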

“And” between values parts separate entries of the source, which are not always exact repeats. Equal entries are not always repeated. Records with an inconclusive call do not appear. A structure can be active in one record and inactive in another. The source made the active and inactive calls. Unless noted, calls follow the shape of the dose curve; as a rule, active = well fitted curve in the direction sought with a large enough effect in the repeat runs; inconclusive = weak or mixed curves; inactive = no such curve, though single readings can be large; an effect the other way counts as inactive or inconclusive.

Turning to `CC1CC(OC(=O)c2ccccc2O)CC(C)(C)C1` (centres undefined), the Potency entry in experiment [1], in experiment [2], in [4], in experiment [6], in experiment [10] and in experiment [11] was “inactive” throughout. Besides, the Potency result in experiment [12] is “inactive”. Moreover, the call in experiment [3], in experiment [5], in experiment [8], in experiment [13] and in [14] was inactive. The Potency in [7] is 60.5 µM (active) and inactive; in experiment [9] it was 27 µM (active) and inactive.
For the molecule `Cc1cc(Cc2ccc(N)c(C)c2)ccc1N`, the Potency entry in experiment [1], in [2], in experiment [4], in [6], in experiment [7] and in experiment [9] was “inactive” each time. Further, the Potency entry in experiment [15], in experiment [16] and in experiment [12] was “inactive” in each case. Also, the molecule was classed as inactive in [5] and in experiment [8].
On to `O=C1N=C(O)CN1/N=C/c1ccc(-c2ccc([N+](=O)[O-])cc2)o1`, for which the Potency entry in experiment [1], in experiment [4], in experiment [9], in experiment [11] and in experiment [12] was “inactive” in each case. The outcome in experiment [3], in experiment [5], in experiment [8] and in [13] was inactive. In experiment [10], the Potency was 30.6 µM (active) and 23.7 µM (active).
`CC[Si](OC(C)=O)(OC(C)=O)OC(C)=O`: the Potency entry in [1], in experiment [2], in experiment [17], in experiment [4], in [6] and in experiment [7] was “inactive” each time. The Potency entry in [9], in [11], in experiment [12] and in experiment [18] was “inactive” throughout. The outcome in experiment [5], in experiment [8], in experiment [13] and in experiment [14] was inactive.
Turning to `O=[N+]([O-])c1cccc(Cl)c1`, the Potency entry in [1], in experiment [2], in [17], in experiment [4], in experiment [6] and in experiment [7] was “inactive” in each case. Besides, the Potency result in [9], in [15], in experiment [16], in experiment [11] and in experiment [12] was “inactive” each time. Further, the call in [8], in experiment [13] and in experiment [14] was inactive. Also, in experiment [18], the Potency is 67.4 µM (active) and inactive.
For the molecule `CN(C)c1ccc(C(=N)c2ccc(N(C)C)cc2)cc1`, the Potency entry in experiment [1], in [4], in experiment [15], in experiment [16], in [12] and in [18] was “inactive” throughout. Besides, the Potency in experiment [2] was 48 µM (active) and 46.7 µM (active); in experiment [17], 17 µM (active) and 23.4 µM (active); in [6] it was 48 µM (active); in experiment [7], 48 µM (active) and 23.4 µM (active); in experiment [9], 2.4 µM (active) and 11.7 µM (active); in experiment [10] it was 30.3 µM (active) and 26.3 µM (active). Besides, the molecule was called inactive in experiment [5], in experiment [8], in [13] and in [14].
`O=S(=O)(O)c1cc(S(=O)(=O)O)c2c(N=Nc3ccccc3)c(O)ccc2c1`: the Potency result in [1], in [17], in [4], in experiment [9], in [15] and in experiment [16] was “inactive” in each case. The Potency entry in [11], in experiment [12] and in [18] was “inactive” in each case. For the same molecule, the call in experiment [5], in experiment [8], in experiment [13] and in [14] was inactive. The Potency in experiment [10] was 30.8 µM (active) and 54.5 µM (active).
Take `Clc1cc(Cl)c(Cl)cc1Cl`: the Potency result in [1], in experiment [2], in [17], in [4], in experiment [6] and in experiment [7] was “inactive” in each case. The Potency entry in experiment [9], in [15], in experiment [16], in experiment [10], in experiment [11] and in experiment [12] was “inactive” each time. For the same molecule, the Potency entry in experiment [18] was “inactive”. The result in experiment [8] was inactive.
In the case of `C=C1CC[C@H](O)CC1=C/C=C1\CCC[C@]2(C)[C@@H]([C@H](C)/C=C/[C@H](C)C(C)C)CC[C@@H]12`, the Potency result in [1], in [2], in [4], in [6], in experiment [15] and in experiment [10] was “inactive” each time. The call in experiment [3], in [8], in [13] and in experiment [14] was inactive. In addition, the Potency in experiment [9] was 4.81 µM (active) and 17.2 µM (active); in experiment [11] it was 24.1 µM (active) and 30.6 µM (active); in [12], 42.9 µM (active).
Turning to `COCC(C)O` (centres undefined), the Potency entry in experiment [1], in experiment [2], in experiment [17], in experiment [4], in experiment [6] and in experiment [7] was “inactive” each time. The Potency entry in [9], in [10], in experiment [11], in [12] and in [18] was “inactive” each time. In addition, the call in [5], in experiment [8], in experiment [13] and in [14] was inactive.
Turning to `COC(=O)c1ccc(C(=O)OC)cc1`, the Potency entry in experiment [1], in experiment [2], in experiment [15], in experiment [16] and in experiment [18] was “inactive” each time. Also, the Potency in experiment [17] is 6.19 µM (active) and inactive; in experiment [6], 6.95 µM (active) and inactive; in [7], 2.2 µM (active) and inactive; in [9] it was 982 nM (active) and inactive; in [11], 6.19 µM (active) and inactive; in [12], 19.6 µM (active) and inactive. In addition, the outcome in experiment [8], in experiment [13] and in experiment [14] was inactive.
Take `CC(C)n1c(/C=C/[C@@H](O)C[C@@H](O)CC(=O)O)c(-c2ccc(F)cc2)c2ccccc21`: the Potency entry in experiment [1], in experiment [2], in [4], in [6], in experiment [7] and in [10] was “inactive” throughout. In addition, the result in experiment [3], in [5] and in experiment [8] was inactive. Moreover, the Potency in experiment [11] is 13.7 µM (active) and 4.73 µM (active); in experiment [12], 15.4 µM (active).
`CCCCNC(N)=O`: the Potency result in [1], in experiment [2], in [4], in experiment [6], in experiment [7] and in experiment [9] was “inactive” each time. The Potency entry in experiment [15], in experiment [16], in [10], in experiment [11] and in [12] was “inactive” throughout. Also, the outcome in experiment [5] and in experiment [8] was inactive.
